This is an account of results in PubChem BioAssay (NCI).

Molecules are shown by their SMILES. Compounds without any hit were thinned out: in the full panel of roughly 79,000, 15% have a hit. Values without a mark were called inactive. Activity calls are given as the source filed them. Cut-off read from the data, not from the text of the source: active = growth inhibition above about 70%; inactive = the rest.

One assay in a line: NCI Yeast Anticancer Drug Screen. Data for the rad50 strain (AID 155).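 Note: 0% = growth of vehicle-only cultures of the same strain.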 The settings on record: S. cerevisiae rad50 strain growth inhibition; at 50.0 µM (retest, dose inferred, filed as 5.0); stronger effect = higher value. Summed up: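 Growth of the mutant yeast was measured after compound exposure and referenced to vehicle-treated cultures.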
In the case of `CN(C)CC(CN(C)C)C(=O)/C=C/c1ccc(Cl)cc1Cl`, the growth inhibition was 98% (active).

As for `c1ccc2c(c1)ccn2CCc1c[nH]c2ccccc12`, the growth inhibition is 48%.

For `Cc1ccccc1NC(=O)c1c(C)oc2c1C(=O)c1ccccc1C2=O`, the growth inhibition is 33%.

As to `CC(C)OC(=O)NNc1c(Cl)cc(Cl)cc1Cl`, the growth inhibition is 28%.

Take `COc1ccc2nc3cccc([N+](=O)[O-])c3c(NCCNCCO)c2c1`: the growth inhibition is 98% (active).

Consider `COc1ccc2c(c1)CCCC(Br)C2=O` (configuration not stated), for which the growth inhibition is 48%.

In the case of `CCC(OC(C)=O)C1CC(C(C)C)CCC1C` (configuration not stated), the growth inhibition was 9%.

On to `O=S(=O)(c1cccc(C(F)(F)F)c1)N1c2ccccc2-n2cccc2C1c1cccnc1` (configuration not stated), for which the growth inhibition was 96% (active).

As for `c1ccc(-c2cc(C3CO3)c3ccccc3n2)cc1` (configuration not stated), the growth inhibition is 15%.

`COc1ccc(/C=C2\SC(=S)N(/C=C3\C(=O)N(c4ccccc4)N=C3C)C2=O)cc1OC`: the growth inhibition was 51%.

In the case of `CC1=CC(=C(c2ccc(N)c(C)c2)c2ccc(N)c(C)c2)C=CC1=N`, the growth inhibition was 87% (active).

Consider `CC1C(c2ccccc2)SC(=N)N1C` (configuration not stated), for which the growth inhibition is 51%.

As to `CC(/C=C/c1ccc([N+](=O)[O-])o1)=N/N1CC(CN2CCOCC2)OC1=O` (configuration not stated), the growth inhibition is 90% (active).

Regarding `C=CC(C)(C)N1C(=O)C(C(C)=O)=C(O)C1Cc1c[nH]c2ccccc12` (configuration not stated), the growth inhibition is 48%.

For the compound `O=C1c2cccc3cccc(c23)C(=O)N1CCNCCN1C(=O)c2cccc3cccc(c23)C1=O`, the growth inhibition is 84% (active).

With `Cc1ccc([N+](=O)[O-])c2c(NCCC[N+](C)(C)[O-])c3ccccc3nc12`, the growth inhibition was 44%.

Regarding `COC(=O)C(Cc1c[nH]c2ccccc12)N1CN(C)c2ccccc2C1=O` (configuration not stated), the growth inhibition was 37%.

With `O=C(/N=N/C(=O)Oc1ccccc1)Oc1ccccc1`, the growth inhibition is 96% (active).

In the case of `COc1cc([C@@H]2c3cc4c(cc3[C@@H](NC(=O)NO)[C@H]3COC(=O)[C@H]23)OCO4)cc(OC)c1O`, the growth inhibition was 79% (active).

For `CC1(C)CC(=O)C(/C=N/c2nc(-c3ccc(Br)cc3)cs2)=C(O)C1`, the growth inhibition is 96% (active).

Turning to `CCOC(=O)/C(=C/c1cccc(Cl)c1)N(CC)CC`, the growth inhibition is 75% (active).

As to `CC(C)OC(=O)NNc1cccc(Cl)c1`, the growth inhibition is 95% (active).

Consider `CCC(=O)C1=C(O)c2cc(OC)ccc2CC1C(=O)OC` (configuration not stated), for which the growth inhibition was 73% (active).

With `O=S(=O)(NC1CCCC(c2ccccc2)C1)c1ccccc1` (configuration not stated), the growth inhibition was 71% (active).

As for `COc1ccc2nc3cccc([N+](=O)[O-])c3c(NCCCCCC(=O)O)c2c1`, the growth inhibition is 98% (active).

Consider `CCO/C=C1\SC(=S)N(c2ccc(OCC)cc2)C1=O`, for which the growth inhibition was 79% (active).

Consider `COc1cc(OC)c(CSCC(NC(=O)OCC2c3ccccc3-c3ccccc32)C(=O)O)c(OC)c1` (configuration not stated), for which the growth inhibition is 99% (active).

`COC(=O)c1ccccc1N=NNc1cccc(SC)c1`: the growth inhibition is 41%.

For the compound `CC1=NN(C(=O)c2ccccc2O)C(=O)/C1=C/c1ccco1`, the growth inhibition was 89% (active).

On to `COc1ccccc1NC(=O)c1ccc(Cl)cc1`, for which the growth inhibition was 12%.

In the case of `CC(C)=CCC/C(C)=C/CN1C(=O)C=CC1=O`, the growth inhibition is 98% (active).

Regarding `O=C1CSC(c2ccccc2)N1c1ccc(-c2ccc(-n3c(-c4ccccc4)nc4ccccc4c3=O)cc2)cc1` (configuration not stated), the growth inhibition was 44%.

In the case of `N#CC1OB(O)c2ccccc21` (configuration not stated), the growth inhibition was 81% (active).

As for `O=C(NCCNCCNC(=O)c1cc(-c2ccccc2)nc2ccccc12)c1cc(-c2ccccc2)nc2ccccc12`, the growth inhibition is 28%.

As to `Brc1ccc(B2Nc3ccccc3N2)cc1`, the growth inhibition was 53%.

As to `CCOP(=O)(OCC)/C(C#N)=C/c1cccc(Oc2ccccc2)c1`, the growth inhibition is 96% (active).

Staying with this assay, now noted: S. cerevisiae rad50 strain growth inhibition; at 50.0 µM; stronger effect = higher value.
Regarding `CN(C)CC(CN(C)C)C(=O)/C=C/c1ccc(Cl)cc1Cl`, the growth inhibition is 54.5%.

For `c1ccc2c(c1)ccn2CCc1c[nH]c2ccccc12`, the growth inhibition was 91% (active).

As for `Cc1ccccc1NC(=O)c1c(C)oc2c1C(=O)c1ccccc1C2=O`, the growth inhibition is 82.2% (active).

For `CC(C)OC(=O)NNc1c(Cl)cc(Cl)cc1Cl`, the growth inhibition was 2.75%.

In the case of `COc1ccc2nc3cccc([N+](=O)[O-])c3c(NCCNCCO)c2c1`, the growth inhibition was 85% (active).

`COc1ccc2c(c1)CCCC(Br)C2=O` (configuration not stated): the growth inhibition is 37.4%.

For `CCC(OC(C)=O)C1CC(C(C)C)CCC1C` (configuration not stated), the growth inhibition was -15.1%.

Regarding `O=S(=O)(c1cccc(C(F)(F)F)c1)N1c2ccccc2-n2cccc2C1c1cccnc1` (configuration not stated), the growth inhibition is 90.5% (active).

As for `c1ccc(-c2cc(C3CO3)c3ccccc3n2)cc1` (configuration not stated), the growth inhibition is 90.7% (active).

On to `COc1ccc(/C=C2\SC(=S)N(/C=C3\C(=O)N(c4ccccc4)N=C3C)C2=O)cc1OC`, for which the growth inhibition is 63.4%.

With `CC1=CC(=C(c2ccc(N)c(C)c2)c2ccc(N)c(C)c2)C=CC1=N`, the growth inhibition is 85.2% (active).

In the case of `CC1C(c2ccccc2)SC(=N)N1C` (configuration not stated), the growth inhibition was -19.9%.

With `CC(/C=C/c1ccc([N+](=O)[O-])o1)=N/N1CC(CN2CCOCC2)OC1=O` (configuration not stated), the growth inhibition was 91.8% (active).

For `C=CC(C)(C)N1C(=O)C(C(C)=O)=C(O)C1Cc1c[nH]c2ccccc12` (configuration not stated), the growth inhibition is 28.6%.

Turning to `O=C1c2cccc3cccc(c23)C(=O)N1CCNCCN1C(=O)c2cccc3cccc(c23)C1=O`, the growth inhibition is 86.1% (active).

With `Cc1ccc([N+](=O)[O-])c2c(NCCC[N+](C)(C)[O-])c3ccccc3nc12`, the growth inhibition was 61.2%.

As for `COC(=O)C(Cc1c[nH]c2ccccc12)N1CN(C)c2ccccc2C1=O` (configuration not stated), the growth inhibition is 57.9%.

On to `O=C(/N=N/C(=O)Oc1ccccc1)Oc1ccccc1`, for which the growth inhibition was 56.4%.

With `COc1cc([C@@H]2c3cc4c(cc3[C@@H](NC(=O)NO)[C@H]3COC(=O)[C@H]23)OCO4)cc(OC)c1O`, the growth inhibition was 71.5% (active).

As to `CC1(C)CC(=O)C(/C=N/c2nc(-c3ccc(Br)cc3)cs2)=C(O)C1`, the growth inhibition was 99% (active).

Consider `CCOC(=O)/C(=C/c1cccc(Cl)c1)N(CC)CC`, for which the growth inhibition is 77.4% (active).

For the compound `CC(C)OC(=O)NNc1cccc(Cl)c1`, the growth inhibition was 96.1% (active).

For `CCC(=O)C1=C(O)c2cc(OC)ccc2CC1C(=O)OC` (configuration not stated), the growth inhibition was 13.1%.

`O=S(=O)(NC1CCCC(c2ccccc2)C1)c1ccccc1` (configuration not stated): the growth inhibition was 18.2%.

Consider `COc1ccc2nc3cccc([N+](=O)[O-])c3c(NCCCCCC(=O)O)c2c1`, for which the growth inhibition was 87% (active).

Turning to `CCO/C=C1\SC(=S)N(c2ccc(OCC)cc2)C1=O`, the growth inhibition was 29.7%.

`COc1cc(OC)c(CSCC(NC(=O)OCC2c3ccccc3-c3ccccc32)C(=O)O)c(OC)c1` (configuration not stated): the growth inhibition was 98.6% (active).

`COC(=O)c1ccccc1N=NNc1cccc(SC)c1`: the growth inhibition was 86.8% (active).

`CC1=NN(C(=O)c2ccccc2O)C(=O)/C1=C/c1ccco1`: the growth inhibition was 87.5% (active).

As for `COc1ccccc1NC(=O)c1ccc(Cl)cc1`, the growth inhibition was 17.6%.

`CC(C)=CCC/C(C)=C/CN1C(=O)C=CC1=O`: the growth inhibition is 99.7% (active).

Turning to `O=C1CSC(c2ccccc2)N1c1ccc(-c2ccc(-n3c(-c4ccccc4)nc4ccccc4c3=O)cc2)cc1` (configuration not stated), the growth inhibition is 57.1%.

As for `N#CC1OB(O)c2ccccc21` (configuration not stated), the growth inhibition was 58.2%.

`O=C(NCCNCCNC(=O)c1cc(-c2ccccc2)nc2ccccc12)c1cc(-c2ccccc2)nc2ccccc12`: the growth inhibition is 31.6%.

Take `Brc1ccc(B2Nc3ccccc3N2)cc1`: the growth inhibition is 73.8% (active).

On to `CCOP(=O)(OCC)/C(C#N)=C/c1cccc(Oc2ccccc2)c1`, for which the growth inhibition is 90.2% (active).
